# Only some compounds are listed: those with a hit (about 7.5% of all), similar ones and a draw of the others.
# Rab9 prom act: Rab9 promoter activation. Potency, µM (top dose mostly 9.22 µM), inactives show at the top dose activation, negative = inhibition, most hits filed as activators. Huh7 Rab9 promoter-luciferase reporter, luminescence, 24 h. 320,000 compounds, 2.8% hits. AID 485297; also: % of control where 0% means no effect; nearly all actives have a fitted effect of over 60% in size
#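 Huh7 reporter line, Rab9 promoter upstream of luciferase. Compound exposure 24 h at 37 °C in reduced-serum medium with 10% FBS. Read-out: luminescence.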
# KinaseGlo FLuc: counter-screen: inhibitors of Kinase-Glo firefly luciferase | Kinase-Glo luciferase, ATP luminescence, 8 min | Potency, µM (titrated, usually from 38.3 µM), without a hit: top-dose activity change, negative = inhibition, actives largely listed as inhibitors | 200,000 compounds, 0.28% hits | Q27757; also: % is scaled to controls: 0 for no effect and ±100 for the full control effect; nearly all actives have a fitted effect of over 60% in size
#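 Substrate mix (final 50 mM imidazole pH 7.2, 50 mM KCl, 7 mM MgCl2, 10 uM ATP, 0.01% Tween 20, 0.05% BSA) plus pin-tool compound, then Kinase-Glo detection mix; 8 min ambient, luminescence read.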
# NPC1 prom act: NPC1 promoter activation | Huh7 NPC1 promoter luciferase reporter, 24 h | Potency, µM (titrated, usually from 9.22 µM), inactives show at the top dose activation, actives largely listed as activators | 320,000 compounds, 2.4% hits; also: % of control where 0% means no effect; nearly all actives have a fitted effect of over 60% in size
#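 Huh7 cells stably carrying NPC1 promoter–luciferase, plated in Opti-MEM with 10% FBS for 2 h, were exposed to compound in DMSO for 24 h at 37 °C; luciferase reagent was added for 10 min and luminescence read.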
# ELG1 genotoxic: induces genotoxicity in HEK293T cells with luciferase-tagged ELG1; 330,000 compounds, 1.3% hits; HEK293T ELG1-luciferase reporter, luminescence, 16 h; Potency, µM (titrated, usually from 46 µM), without a hit: top-dose activity change, positive = activation, most hits filed as activators; AID 504466; also: % of control where 0% means no effect; nearly all actives have a fitted effect of over 60% in size
#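 Luminescence read-out: rising ELG1-luciferase signal, reflecting elevated ELG1 protein under genetic stress, flags genotoxic compounds. Cells were treated for 16 hr at 37 °C before ONE-Glo detection.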
# FLuc modulator: counter-screen for miR-21 project: firefly luciferase inhibitors or activators; 360,000 compounds, 6.9% hits; Potency, µM (titrated, usually from 57.5 µM), for the others: top-dose activity change, negative = inhibition, actives largely listed as inhibitors; P08659; purified FLuc, Km substrates, luminescence inhibition; AID 588342;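 also: plate controls were vehicle for no effect and reference inhibitor for full effect; nearly all actives have a fitted effect of over 55% in size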
# Target sequence (P08659 whole entry, looked up): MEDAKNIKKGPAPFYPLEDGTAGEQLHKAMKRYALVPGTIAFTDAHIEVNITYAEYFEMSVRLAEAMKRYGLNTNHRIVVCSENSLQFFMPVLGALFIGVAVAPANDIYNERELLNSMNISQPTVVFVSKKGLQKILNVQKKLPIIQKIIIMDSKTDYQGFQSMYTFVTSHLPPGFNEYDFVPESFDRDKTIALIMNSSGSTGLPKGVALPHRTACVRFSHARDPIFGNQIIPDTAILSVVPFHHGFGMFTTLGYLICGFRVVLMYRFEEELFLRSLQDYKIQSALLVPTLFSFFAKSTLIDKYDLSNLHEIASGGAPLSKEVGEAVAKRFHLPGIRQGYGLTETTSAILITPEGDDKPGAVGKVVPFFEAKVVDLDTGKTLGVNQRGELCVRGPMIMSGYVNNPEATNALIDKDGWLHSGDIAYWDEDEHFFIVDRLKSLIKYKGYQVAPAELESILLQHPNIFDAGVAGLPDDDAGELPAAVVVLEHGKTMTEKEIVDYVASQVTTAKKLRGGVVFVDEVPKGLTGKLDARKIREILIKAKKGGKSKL
#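 Purified P. pyralis luciferase (10nM final) with 10uM D-luciferin and 10uM ATP (Km levels) in 50mM Tris acetate pH 7.5, 10mM Mg acetate, 0.01% Tween-20, 0.05% BSA; qHTS 6-point titration, ~60 µM downward; luminescence read.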
# SMN2 splice enh: increases expression of the SMN2 splice variant. HEK293 SMN2-luciferase splicing reporter, luminescence, 30-36 h. Potency, µM (doses to about 46.1 µM), for inactives: at the highest dose activity change, positive = activation, actives largely listed as activators. AID 1458. 210,000 compounds, 2.8% hits; also: % of control where 0% means no effect; nearly all actives have a fitted effect of over 55% in size
#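 HEK293 cells carry an SMN2 […]–luciferase reporter in which exon 7 inclusion puts luciferase in frame. Cells were plated 10-12 h before compound addition, then incubated 30-36 h at 37C. ONE-Glo luminescence was read; sodium butyrate at 4.5 mM final served as control.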
# The depositor's hits bear a star; u = inconclusive; x = no result shown; [ ] = remark or other dose. Calls follow the shape of the dose curve; as a rule, active = well fitted curve in the direction sought with a large enough effect; inconclusive = small, poorly fitted or top-dose-only effect, or another doubt; inactive = no such curve, though single readings can be large; an effect the other way counts as inactive or inconclusive. Potency is read from the fitted curve at half-maximal effect.
SMILES,Rab9 prom act,KinaseGlo FLuc,NPC1 prom act,ELG1 genotoxic,FLuc modulator,SMN2 splice enh
Cn1c(SCC(=O)N2CCCC2=O)nc2ccccc21,2%,-1%,1%,10%,4%,10%
O=S(=O)(O)c1ccc(N=NNc2ccc(Br)cc2)cc1,-2%,x,8%,1%,9.5µM*,x
Cc1ccc(CNC(=O)COC(=O)c2ccc(Br)o2)cc1,1%,x,-1%,3%,x,x
COc1ccc(-c2csc(NC(=O)c3ccccc3S(C)(=O)=O)n2)cc1,6%,-1%,0%,-10%,u,-14%
O=C(O)CCN1CCN(S(=O)(=O)c2ccc3ccccc3c2)CC1,10%,x,1%,1%,-1%,x
COc1ccc(CCC(=O)NCc2ccc3c(c2)CCN3C(=O)c2ccc(Cl)cc2)cc1,x,x,x,x,-2%,x
COc1ccccc1C(=O)NCCC(=O)NCCc1ccccc1,-4%,x,-1%,14%,4%,x
COCCCNC(=O)C1CCC(CNS(=O)(=O)c2ccc(Cl)cc2)CC1 (configuration not stated),-2%,4%,-5%,-2%,-2%,2%
O=C(COc1ccccc1Cl)Nc1ccc2c(c1)OCO2,u,x,2.8µM*,3.5µM*,3.4µM*,x
Cc1ccc(NC(=O)c2cnc(SCC(=O)N3CCOCC3)n(C)c2=O)cc1C,x,x,x,x,15µM*,x
CC(C)(C)NCC(O)COc1nsnc1N1CCOCC1 (configuration not stated),x,-2%,x,x,x,-16%
O=C(NC1CCCCCC1)C(=S)NCCc1ccccc1,26%,-1%,10%,8%,u,23%
CCOc1cccc(C(=O)Nc2ccc3ccccc3c2)c1,0.56µM*,x,2.2µM*,0.46µM*,0.48µM*,x
CCCCOc1ccc(C(=O)Nc2ccc(CN3CCOCC3)cc2)cc1,-24%,x,-10%,-1%,u,x
O=C(/C(C=Nc1ccc(F)cc1)=C(/O)c1ccco1)C(F)(F)F,24%,-2%,2%,7.3µM*,8.5µM*,u
COc1ccc(-c2nc3ccccc3c(=O)n2N)cc1,2%,4%,0%,0%,2%,7%
COc1ccc(-c2noc(-c3ccc(C)cc3Cl)n2)cc1OC,x,x,x,x,u,9%
c1cncc(-c2nc(-c3ccco3)cs2)c1,22%,-4%,18%,29%,u,u
COC(=O)c1ccc(N/C=C/C(=O)c2ccc(OC)c(OC)c2)cc1,10%,-8%,9%,u,-18%,-10%
CC(=O)c1cccc(NC(=O)C(=O)c2cn(CC(=O)N3CCCCC3)c3ccccc23)c1,20%,2%,7%,-4%,8.5µM*,-8%
CCN(CC)CCOC(=O)c1ccc(NC(=O)CNC(=O)C2CCCCC2)cc1,0%,0%,-1%,-1%,-3%,-8%
O=C(Nc1cccc(F)c1)Nc1ccc2c(c1)OCO2,2.8µM*,x,2.2µM*,u,7.6µM*,x
O=C(NCC1CCCO1)c1cc(-c2ccccc2)on1 (configuration not stated),2.5µM*,-1%,2.5µM*,10µM*,15µM*,35µM*
Cc1ccc(Nc2nnc(SCC(=O)Nc3cccc(S(=O)(=O)NC4=NCCCCC4)c3)s2)cc1,1%,-2%,11%,5%,1.9µM*,12%
O=C(/C=C/c1cc(Br)ccc1O)c1ccco1,-1%,x,-1%,21%,u,x
SMILES,Rab9 prom act,KinaseGlo FLuc,NPC1 prom act,ELG1 genotoxic,FLuc modulator,SMN2 splice enh
CC(C)(C)c1ccc(/C=N/NC(=O)c2ccccn2)cc1,0.89µM*,-15%,0.32µM*,u,0.38µM*,x
CCn1c(=O)cc(OCC(=O)NCCCN2CC(C)CC(C)C2)c2ccccc21 (configuration not stated),-2%,0%,-5%,16µM*,-1%,u
Cc1cc(C)cc(N2C(=O)CC(c3ccc(C(F)(F)F)cc3)C3=C2COC3=O)c1 (configuration not stated),x,x,x,x,-7%,-7%
O=C(NCc1ccc2c(c1)OCO2)c1cc(-c2ccccc2Cl)on1,-2%,-2%,1%,9%,17µM*,12%
CCCOC(=O)c1ccc(NC(=O)c2ccc(Br)o2)cc1,27%,-3%,26%,u,17µM*,-1%
N#Cc1c(NCCN)nc(NCc2ccccc2)c2c1CCN(Cc1ccccc1)C2,-2%,x,10%,-24%,-4%,x
CN(C)c1ccc(/C=N/NC(=O)CNC(=O)/C=C/c2ccccc2)cc1,u,x,u,u,2.4µM*,x
CCC(=O)Nc1cccc(NC(=S)NC(=O)c2ccc(Cl)cc2Cl)c1,u,-3%,u,9%,u,27%
Cc1ccc(N2NC(=O)/C(=C/c3ccc(-c4ccc(Cl)c(C(=O)O)c4)o3)C2=O)cc1C,0%,x,-6%,0%,17µM*,x
CCN(CC)C(C)C#CCC(c1ccccc1)c1ccccc1 (configuration not stated),-5%,x,-2%,-10%,-1%,x
CCOC(=O)c1noc2nc(C)n(CC(=O)Nc3cc(Cl)ccc3OC)c(=O)c12,x,x,x,x,-6%,x
Cc1nc(SCc2ccc(Cl)cc2)c(C#N)c(C)c1Cl,x,x,x,x,-10%,-5%
COc1ccccc1CN=C1Nc2ccccc2CS1,u,-1%,u,13%,24µM*,u
CCCn1cnc2cc(NCc3cccc(OC)c3O)ccc21,-3%,-4%,18%,u,12µM*,-2%
CCc1ccc(-c2cc(C)no2)cc1S(=O)(=O)Nc1cc(OC)c(OC)c(OC)c1,x,x,x,x,-17%,x
C=CCSc1nnc(-c2ccc(Cl)cc2Cl)o1,0.45µM*,8%,0.71µM*,u,1.3µM*,u
CCOc1ccc(NC(=O)CSc2ccc(-c3cccnc3)nn2)cc1,4%,x,-5%,-5%,u,x
O=C(CSc1nc2ccccc2o1)N/N=C/c1ccc(O)c(O)c1,-2%,x,-5%,14%,19µM*,x
CN1C(=O)/C(=C\C=C2/CCCN2C)N(C)C1=S,u,-12%,25%,u,u,u
COc1ccc(-n2ccn(Cc3ccccc3C)c(=O)c2=O)cc1,x,x,x,x,-3%,x
COCCn1c(C)cc(O)c(C(c2ccccc2OC)N2CCN(c3ccccc3)CC2)c1=O (configuration not stated),x,x,x,x,1%,x
CCOC(=O)c1sc(NC(=S)NC(=O)CC(C)C)cc1C,u,-6%,23%,4%,19µM*,-11%
CC(C)CC(=O)n1sc(NC(=O)c2ccccc2)nc1=O,-6%,-9%,-4%,-1%,21µM*,-6%

# From PubChem BioAssay
